# Source: the supplement of paper PMC9135407
# Several values for one entry are separate records, joined by “and”; a condition that tells them apart may be missing. Equal entries are not always repeated. Structures can show the parent of a compound that is named as a salt. About 620 (11%) of roughly 5,800 compounds showed activity. The sample holds actives, similar compounds and a random draw of the others, so the mix is not that of the screen. Unmarked numbers belong to inactive results.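 How the source made its calls: active = score above a cut-off or among the top three wells of a plate; in these data no inactive exceeds 0.85.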
# Test system: primary human hepatic stellate cells (donor 1)
# Test: scaled lipid accumulation score (0 = DMSO-like, 1 = nortriptyline-like); higher = stronger HSC inactivation (lipid re-accumulation), active = hit call of the paper
# Conditions: 48 h
# [1] = library stock concentration: 10 mM
# [2] = library stock concentration: 3.33 mM
# [3] = library stock concentration: 1 mM
compound,measurement,setting,value
O=C(O)c1ccc2[nH]cc(CCCCN3CC=C(c4ccccc4)CC3)c2c1 [Carmoxirole hydrochloride],scaled lipid accumulation score,[1],0.073
CN1C2CC(O)CC1C1OC12 (stereo not drawn) [Scopine],scaled lipid accumulation score,[2],≤ 0
same,scaled lipid accumulation score,[1],≤ 0
CCCCCCCCCCCCCCCC(=O)OCC(COP(=O)([O-])OCC[N+](C)(C)C)OC(C)=O (stereo not drawn),scaled lipid accumulation score,[3],0.014
C=C(C)[C@@H]1[C@H]2OC(=O)[C@@H]1[C@]1(O)C[C@H]3O[C@]34C(=O)O[C@H]2[C@]14C.CC(C)(O)[C@@H]1[C@H]2OC(=O)[C@@H]1[C@]1(O)C[C@H]3O[C@]34C(=O)O[C@H]2[C@]14C [Picrotin - Picrotoxinin],scaled lipid accumulation score,[1],≤ 0
c1cncc(C2=NCCC2)c1 [Myosmine],scaled lipid accumulation score,,≤ 0
CC(=O)OCC1=C(C(=O)[O-])N2C(=O)[C@@H](NC(=O)CCC[C@@H](N)C(=O)[O-])[C@H]2SC1.[Zn+2] [Cephalosporin C zinc salt],scaled lipid accumulation score,[1],0.329
COc1cc2c3cc1Oc1c(OC)c(OC)cc4c1[C@@H](Cc1cccc(c1)Oc1ccc(c(O)c1)C[C@@H]3N(C)CC2)N(C)CC4 [Berbamine hydrochloride],scaled lipid accumulation score,[1],≤ 0
COc1ccc(C[C@H]2NC[C@H](O)[C@H]2OC(C)=O)cc1 [Anisomycin] [listing 1 of 3 here],scaled lipid accumulation score,[1],0.806
COc1ccc(C[C@H]2NC[C@H](O)[C@H]2OC(C)=O)cc1 [Anisomycin] [listing 2 of 3 here],scaled lipid accumulation score,,1.05 (active)
COc1ccc(C[C@H]2NC[C@H](O)[C@H]2OC(C)=O)cc1 [Anisomycin] [listing 3 of 3 here],scaled lipid accumulation score,[1],1.39 (active)
COc1ccc(C[C@@H]2NC[C@@H](O)[C@@H]2OC(C)=O)cc1 [Anisomycin],scaled lipid accumulation score,library stock concentration: 18.8 mM,0.899 (active)
O[C@@H]1CCCC[C@H]1N1CCC(c2ccccc2)CC1 [L(-)-vesamicol hydrochloride],scaled lipid accumulation score,,≤ 0
CC(C)(C)NCC(O)COc1cccc2[nH]c(C#N)cc12 (stereo not drawn) [Cyanopindolol hemifumarate],scaled lipid accumulation score,[1],0.049
CC(C)[C@@H]1NC(=O)[C@H](C)OC(=O)[C@@H](C(C)C)NC(=O)[C@@H](C(C)C)OC(=O)[C@H](C(C)C)NC(=O)[C@H](C)OC(=O)[C@@H](C(C)C)NC(=O)[C@@H](C(C)C)OC(=O)[C@H](C(C)C)NC(=O)[C@H](C)OC(=O)[C@@H](C(C)C)NC(=O)[C@@H](C(C)C)OC1=O [Valinomycin],scaled lipid accumulation score,library stock concentration: 4.5 mM,0.447
CC1=NN=C(c2ccc(N)cc2)c2cc3c(cc2C1)OCO3,scaled lipid accumulation score,[1],≤ -0.07 and ≤ -0.006
CC[C@H](C)[C@H]1O[C@]2(C=C[C@@H]1C)C[C@@H]1C[C@@H](C/C=C(\C)[C@@H](O[C@H]3C[C@H](OC)[C@@H](O[C@H]4C[C@H](OC)[C@@H](O)[C@H](C)O4)[C@H](C)O3)[C@@H](C)/C=C/C=C3\CO[C@@H]4[C@H](O)C(C)=C[C@@H](C(=O)O1)[C@]34O)O2.CO[C@H]1C[C@H](O[C@H]2[C@H](C)O[C@@H](O[C@@H]3/C(C)=C/C[C@@H]4C[C@@H](C[C@]5(C=C[C@H](C)[C@@H](C(C)C)O5)O4)OC(=O)[C@@H]4C=C(C)[C@@H](O)[C@H]5OC/C(=C\C=C\[C@@H]3C)[C@]54O)C[C@@H]2OC)O[C@@H](C)[C@@H]1O [Abamectin],scaled lipid accumulation score,library stock concentration: 2.3 mM,0.027 and ≤ 0
CC[C@H](C)[C@H]1O[C@]2(C=C[C@@H]1C)C[C@@H]1C[C@@H](C/C=C(\C)[C@@H](O[C@H]3C[C@H](OC)[C@@H](O[C@H]4C[C@H](OC)[C@@H](O)[C@H](C)O4)[C@H](C)O3)[C@@H](C)/C=C/C=C3\CO[C@@H]4[C@H](O)C(C)=C[C@@H](C(=O)O1)[C@]34O)O2.CO[C@H]1C[C@H](O[C@H]2[C@H](C)O[C@@H](O[C@@H]3/C(C)=C/C[C@@H]4C[C@@H](C[C@]5(C=C[C@H](C)[C@@H](C(C)C)O5)O4)OC(=O)[C@@H]4C=C(C)[C@@H](O)[C@H]5OC/C(=C\C=C\[C@@H]3C)[C@]54O)C[C@@H]2OC)O[C@@H](C)[C@@H]1O [Avermectin b1],scaled lipid accumulation score,[1],≤ 0
CC[C@H](C)[C@H]1O[C@]2(C=C[C@@H]1C)C[C@@H]1C[C@@H](C/C=C(\C)[C@@H](O[C@H]3C[C@H](OC)[C@@H](O[C@H]4C[C@H](OC)[C@@H](O)[C@H](C)O4)[C@H](C)O3)[C@@H](C)/C=C/C=C3\CO[C@@H]4[C@H](O)C(C)=C[C@@H](C(=O)O1)[C@]34O)O2.CO[C@H]1C[C@H](O[C@H]2[C@H](C)O[C@@H](O[C@@H]3/C(C)=C/C[C@@H]4C[C@@H](C[C@]5(C=C[C@H](C)[C@@H](C(C)C)O5)O4)OC(=O)[C@@H]4C=C(C)[C@@H](O)[C@H]5OC/C(=C\C=C\[C@@H]3C)[C@]54O)C[C@@H]2OC)O[C@@H](C)[C@@H]1O [Avermectin B1],scaled lipid accumulation score,,≤ 0
O=C1C=CC[C@@H]2[C@H]3CCCN4CCC[C@@H](CN12)[C@@H]34 [Sophocarpine],scaled lipid accumulation score,[2],≤ 0
same,scaled lipid accumulation score,[1],≤ 0
CCCCC/C=C\C/C=C\C/C=C\C/C=C\CCCC(=O)NCCOP(=O)(O)O [Arachidonoyl Ethanolamide Phosphate],scaled lipid accumulation score,[3],≤ 0
"C/C(=C\c1csc(C)n1)[C@@H]1C[C@@H]2O[C@]2(C)CCC[C@H](C)[C@H](O)[C@@H](C)C(=O)C(C)(C)[C@@H](O)CC(=O)O1 [Epothilone B (EPO906, Patupilone)]",scaled lipid accumulation score,[2],≤ 0
same,scaled lipid accumulation score,[1],≤ 0
CCCCC/C=C\C/C=C\C/C=C\C/C=C\CCCC(N)=O [Arachidonoyl amide],scaled lipid accumulation score,[3],≤ 0
CCCCC/C=C\C/C=C\C/C=C\C/C=C\CCCC(N)=O [Arachidonamide],scaled lipid accumulation score,[3],≤ -0.021
CN1[C@H]2C[C@H](OC(=O)[C@H](CO)c3ccccc3)C[C@@H]1[C@@H](O)C2 [Anisodamine],scaled lipid accumulation score,[1],0.076
CN1[C@@H]2CC[C@H]1C[C@@H](OC1c3ccccc3CCc3ccccc31)C2 [Deptropine citrate],scaled lipid accumulation score,,0.266
CN1C2CCC1CC(OC(c1ccccc1)c1ccc(Cl)cc1)C2.Cl (stereo not drawn),scaled lipid accumulation score,[1],1.07 (active)
CN1[C@H]2C[C@H](OC(=O)[C@H](CO)c3ccccc3)C[C@@H]1[C@@H](O)C2,scaled lipid accumulation score,[1],≤ 0
CN1C2CCC1CC(OC(c1ccc(F)cc1)c1ccc(F)cc1)C2.Cl (stereo not drawn),scaled lipid accumulation score,[1],1.29 (active)
COc1cc(C(=O)OC2CC3CCC(C2)N3C)ccc1O (stereo not drawn) [Fillalbin],scaled lipid accumulation score,,≤ 0
CN1[C@@H]2CC[C@H]1C[C@@H](OC(c1ccccc1)c1ccccc1N)C2 (stereo partly drawn) [Aminobenztropine],scaled lipid accumulation score,[1],0.656
